ELG1 genotox: qHTS screen for small molecules that induce genotoxicity in human embryonic kidney (HEK293T) cells expressing luciferase-tagged ELG1 | AID 504466, 2011 | Potency, µM (series often up to 46 µM), for inactives: top-dose activity change, positive = activation, hits mostly activators | HEK293T ELG1-luciferase reporter, luminescence, 16 h | 330,000 tested, 1.3% active; also: % of control where 0% means no effect; nearly all actives have a fitted effect of over 60% in size
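Quantitative HTS format in 1536-well plates. HEK293T ELG1-luciferase reporter cells receive test compound and are incubated 16 hr at 37 °C, 5% CO2; ONE-Glo added, 30 min room temperature, then luminescence read.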
NPC1 promoter act: qHTS Assay for NPC1 Promoter Activators | Potency, µM (doses to about 9.22 µM), without a hit: at the top dose activation, usual class: activators | Huh7 NPC1 promoter luciferase reporter, 24 h | 320,000 tested, 2.4% active; also: % of control where 0% means no effect; nearly all actives have a fitted effect of over 60% in size
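Compounds in DMSO were transferred onto Huh7 NPC1-luciferase reporter cells pre-incubated 2 h; after 24 h at 37 °C, Amplite reagent was dispensed and luminescence recorded 10 min later.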
Luc counter: Counterscreen for Luciferase (Kinase-Glo TM) Inhibition | Luciferin 4-monooxygenase (Photuris pensylvanica), Q27757 | Kinase-Glo luciferase, ATP luminescence, 8 min | Potency, µM (top dose mostly 38.3 µM), for the others: at the top dose activity change, negative = inhibition, hits mostly inhibitors | 200,000 tested, 0.28% active | AID 1379, 2008; also: % is scaled to controls: 0 for no effect and ±100 for the full control effect; nearly all actives have a fitted effect of over 60% in size
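Inhibition of Kinase-Glo luciferase light generation was assessed at 10 uM ATP in pH 7.2 imidazole buffer, with luminescence measured after eight minutes at ambient temperature.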
Rab9 promoter act: qHTS Assay for Rab9 Promoter Activators. Huh7 Rab9 promoter-luciferase reporter, luminescence, 24 h. Potency, µM (titrated, usually from 9.22 µM), for the others: top-dose activation, negative = inhibition, actives largely listed as activators. 320,000 tested, 2.8% active; also: % of control where 0% means no effect; nearly all actives have a fitted effect of over 60% in size
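Steps: seed 1500 Huh7 Rab9-luc cells per well, rest 2 h at 37 °C; add compound in DMSO; incubate 24 h; add luciferase reagent, 10 min ambient; read luminescence.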
SMN2 splice up: qHTS Assay for Enhancers of SMN2 Splice Variant Expression. Potency, µM (top dose mostly 46.1 µM), for the others: top-dose activity change, positive = activation, most hits filed as activators. AID 1458, 2008. HEK293 SMN2-luciferase splicing reporter, luminescence, 30-36 h. 210,000 tested, 2.8% active; also: % of control where 0% means no effect; nearly all actives have a fitted effect of over 55% in size
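qHTS luciferase splicing reporter: luminescence rises when SMN2 exon 7 is included in transfected HEK293 cells. Compound exposure lasted 30-36 h at 37C, with 4.5 mM final sodium butyrate as control, followed by a ONE-Glo read.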
FLuc modulator: qHTS profiling assay for firefly luciferase inhibitor/activator using purifed enzyme and Km concentrations of substrates (counterscreen for miR-21 project) | purified FLuc, Km substrates, luminescence inhibition | Potency, µM (top dose mostly 57.5 µM), for the others: at the top dose activity change, negative = inhibition, usual class: inhibitors | 360,000 tested, 6.9% active | AID 588342, 2011;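 also: plate controls were vehicle for no effect and reference inhibitor for full effect; nearly all actives have a fitted effect of over 55% in size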
Target sequence (P08659 whole entry, looked up): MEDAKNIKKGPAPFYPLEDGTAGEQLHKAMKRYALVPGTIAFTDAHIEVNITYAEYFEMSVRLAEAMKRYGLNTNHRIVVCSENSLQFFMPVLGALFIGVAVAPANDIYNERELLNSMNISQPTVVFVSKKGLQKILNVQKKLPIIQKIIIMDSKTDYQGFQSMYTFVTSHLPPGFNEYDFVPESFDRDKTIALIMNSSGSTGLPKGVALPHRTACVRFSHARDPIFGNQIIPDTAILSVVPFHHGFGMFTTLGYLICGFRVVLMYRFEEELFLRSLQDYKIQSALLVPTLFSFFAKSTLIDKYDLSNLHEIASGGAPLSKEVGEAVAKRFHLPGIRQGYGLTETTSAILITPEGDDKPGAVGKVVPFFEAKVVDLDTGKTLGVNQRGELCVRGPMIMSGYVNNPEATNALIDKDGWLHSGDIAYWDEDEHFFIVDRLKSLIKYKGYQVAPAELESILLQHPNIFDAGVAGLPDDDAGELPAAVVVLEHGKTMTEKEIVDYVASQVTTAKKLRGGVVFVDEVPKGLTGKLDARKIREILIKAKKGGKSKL
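Biochemical qHTS of compounds, final roughly 60 µM downward over six points, against 10 nM purified firefly luciferase using Km concentrations of substrates (10 uM D-luciferin, 10 uM ATP) in Tris acetate pH 7.5 buffer; luminescence output.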
* marks the source's active call; other numbers are inactive results. In the library only some 7.3% were active in any assay of this set; here they are far more common. Calls follow the shape of the dose curve; as a rule, active = well fitted curve in the direction sought with a large enough effect; inconclusive = small, poorly fitted or top-dose-only effect, or another doubt; inactive = no such curve, though single readings can be large; an effect the other way counts as inactive or inconclusive. Potency is read from the fitted curve at half-maximal effect.

What do the screens show for `COc1ccc(C(=O)N/N=C2\CCc3ccccc32)cc1OC`?
ELG1 genotox: 14%; NPC1 promoter act: 4%; Luc counter: -2%; Rab9 promoter act: -32%; SMN2 splice up: inconclusive; FLuc modulator: -11%

How did N#Cc1c(NC(=O)c2cccc(S(=O)(=O)Nc3ccc(C(=O)O)cc3)c2)sc2c1CCCC2 do in these assays?
ELG1 genotox: 8%; NPC1 promoter act: -1%; Rab9 promoter act: 0%; FLuc modulator: 19µM*

Results for O=c1c2ccc(Cl)cc2nc(-c2cccc(C(F)(F)F)c2)n1O ?
ELG1 genotox: -9%; NPC1 promoter act: -25%; Luc counter: -4%; Rab9 promoter act: -19%; SMN2 splice up: -70%; FLuc modulator: -1%

How did Cc1ccc(/C=N/n2c(-c3ccncc3)n[nH]c2=S)cc1 do in these assays?
ELG1 genotox: -3%; NPC1 promoter act: -5%; Luc counter: -1%; Rab9 promoter act: -4%; SMN2 splice up: -30%; FLuc modulator: 5%

Results for Cc1cc(C(=O)N/N=C/c2cccc(OC(=O)c3ccco3)c2)n[nH]1 ?
ELG1 genotox: 8%; NPC1 promoter act: 2%; Luc counter: 0%; Rab9 promoter act: 8%; SMN2 splice up: inconclusive; FLuc modulator: 17µM*

How did Cc1cc(C)c2nc(N3CCCC(C(=O)N4CCN(c5ncccn5)CC4)C3)sc2c1 (centres undefined) do in these assays?
ELG1 genotox: -23%; NPC1 promoter act: 2%; Luc counter: -1%; Rab9 promoter act: -3%; SMN2 splice up: -15%; FLuc modulator: -15%

What do the screens show for `O=C(CCCOc1ccccc1)N1CCN(c2ccccn2)CC1`?
ELG1 genotox: 2.1µM*; NPC1 promoter act: 1.3µM*; Luc counter: 2%; Rab9 promoter act: 0.89µM*; SMN2 splice up: 14µM*; FLuc modulator: 6.7µM*

Results for CCOc1ccc(N2Nc3n[nH]c(N)c3N2)cc1 ?
ELG1 genotox: inconclusive; NPC1 promoter act: inconclusive; Luc counter: -3%; Rab9 promoter act: inconclusive; SMN2 splice up: inconclusive; FLuc modulator: 19µM*

How did Cc1ccc(N(CCO)C(=S)Nc2ccccc2)cc1 do in these assays?
ELG1 genotox: 3%; NPC1 promoter act: 2%; Rab9 promoter act: 0%; FLuc modulator: 6%

Results for COc1c2c(cc3oc(C)cc(=O)c13)OC(C(C)(C)OC1OC(CO)C(O)C(O)C1O)C2 (centres undefined) ?
ELG1 genotox: 2%; NPC1 promoter act: 0%; Luc counter: 0%; Rab9 promoter act: -1%; SMN2 splice up: -19%; FLuc modulator: 1%

Results for CC(C)CNC(=O)C1CCN(Cc2ccc(OCc3ccccc3)cc2)CC1 ?
ELG1 genotox: 10%; NPC1 promoter act: 24%; Luc counter: -2%; Rab9 promoter act: inconclusive; SMN2 splice up: inconclusive; FLuc modulator: 17µM*

How did O=C(/C=C/c1cn(-c2ccccc2)nc1-c1cccnc1)N1CCCCC1 do in these assays?
ELG1 genotox: -4%; NPC1 promoter act: 0%; Luc counter: -1%; Rab9 promoter act: 10%; SMN2 splice up: 3%; FLuc modulator: 15µM*

What do the screens show for `Cc1csc(NC(=O)c2cc3ccccc3o2)n1`?
ELG1 genotox: inconclusive; NPC1 promoter act: inconclusive; Rab9 promoter act: 1.4µM*; FLuc modulator: 0.95µM*

Results for O=C(c1csnn1)N1CCC2(CCCN(c3cccc(-c4ccccc4)c3)C2)CC1 ?
Luc counter: 2%; SMN2 splice up: 3%
